Data published in ChEMBL document CHEMBL3433997, “St. Jude Leishmania screening dataset” (2016).

Assays:
Format in all cases: functional
[1] = biological target: Solute carrier family 2, facilitated glucose transporter member 1 (Homo sapiens) (UniProt P11166); test: ST_JUDE_LEISH: Cytotoxicity at 2uM final concentration against transgenic Leishmania Mexicana promastigotes LmGLUT1 that are glucose transport deficient and complemented with the human glucose transporter GLUT1. Activity is measured by DNA content using SYBR green in vitro
[2] = biological target: Hexose transporter 1 (Plasmodium falciparum) (UniProt O97467); test: ST_JUDE_LEISH: Cytotoxicity at 2uM final concentration against transgenic Leishmania Mexicana promastigotes LmPfHT that are glucose transport deficient and complemented with the Plasmodium falciparum hexose transporter. Activity is measured by DNA content using SYBR green in vitro
[3] = biological target: Glucose transporter (Leishmania mexicana) (UniProt O61059); test: ST_JUDE_LEISH: Cytotoxicity at 2uM final concentration against transgenic Leishmania Mexicana promastigotes LmGT2 that are glucose transport deficient and complemented with the L. Mexicana glucose transporter 2. Activity is measured by DNA content using SYBR green in vitro

Chain of Solute carrier family 2, facilitated glucose transporter member 1 (Homo sapiens) (P11166 whole entry): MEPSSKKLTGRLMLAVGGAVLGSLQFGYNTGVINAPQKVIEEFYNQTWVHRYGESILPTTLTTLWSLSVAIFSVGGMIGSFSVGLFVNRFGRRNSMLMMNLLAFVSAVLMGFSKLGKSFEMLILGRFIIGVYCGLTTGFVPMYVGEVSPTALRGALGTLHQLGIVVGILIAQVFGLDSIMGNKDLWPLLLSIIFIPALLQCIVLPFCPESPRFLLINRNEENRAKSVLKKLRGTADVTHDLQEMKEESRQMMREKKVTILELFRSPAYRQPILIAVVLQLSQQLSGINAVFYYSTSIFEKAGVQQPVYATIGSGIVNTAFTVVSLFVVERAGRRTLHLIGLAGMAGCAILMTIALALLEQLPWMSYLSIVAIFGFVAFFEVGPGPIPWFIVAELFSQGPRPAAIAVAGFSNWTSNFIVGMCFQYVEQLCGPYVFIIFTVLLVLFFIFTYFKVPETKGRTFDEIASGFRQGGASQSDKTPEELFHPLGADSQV

| SMILES | inhibition [1] | inhibition [2] | inhibition [3] |
| --- | --- | --- | --- |
| COc1ccc2[nH]ccc(=NN=Cc3ccccc3)c2c1 | 13.5% | 9.86% | 5.06% |
| Cc1cccc(C(=O)NCCCN2CCC(NC(=O)/C=C/c3ccc(Cl)c(Cl)c3)CC2)c1 | 1.05% | 0.15% | 2.02% |
| CN(C)c1ccc(C2(c3ccccc3)N=C(N)N(CCCc3ccccc3)C2=O)cc1 (centres undefined) | 3.64% | 3.4% | 0.65% |
| Cc1cc(NCCC(=O)NCCc2ccccc2)nc(NCCc2ccc(F)cc2)n1 | 2.76% | 3.87% | 2.22% |
| Cc1c(Cn2nc(Cl)c(N3CCNCC3)cc2=O)cccc1NC(=O)Nc1ccc(-c2ccccc2)cc1 | -2.62% | -2.29% | -0.03% |
| Cc1cc(NC(=O)c2cc(Br)ccc2Cl)n(-c2nc(C)c(C)c(=O)[nH]2)n1 | -1.92% | -1.98% | -4.55% |
| CCC(CC)NCc1c(O)ccc2c(CNC(CC)CC)c(O)ccc12 | -1.88% | -0.71% | -1.57% |
| Cc1ccc(-n2cc(CNCC3CCN(CCO)CC3)c(-c3ccc(F)cc3)n2)cc1 | 85% | 2.77% | 28.2% |
| Cc1ccccc1C1CCN(c2ncc(C(=O)NC3CC3)cc2Cl)CC1 | -1.43% | 5.9% | 2.12% |
| CCOc1ccc2nc(C)cc(N/N=C/c3ccccc3[N+](=O)[O-])c2c1 | 33.1% | 26.4% | 33.9% |
| CN(C)Cc1cccc2nc(-c3csc(Cc4cc(Cl)ccc4OCc4ccccc4)n3)[nH]c12 | 6.3% | 3.36% | 1.88% |
| O=C(C=Cc1ccc(Cl)c(Cl)c1)NCCCCCN1CCCC(CCCNS(=O)(=O)c2ccc(Br)cc2)C1 (centres undefined) | 5.1% | 3.96% | 2.95% |
| N#Cc1ccc(Sc2nnc(-c3ccccc3Cl)n2CC2CCCCC2)cc1[N+](=O)[O-] | 2.9% | 3.12% | 0.82% |
| O=C(Nc1ccc(OC2CCN(Cc3ccc(F)cc3)CC2)c(Cl)c1)c1cccs1 | 2.99% | 0.38% | 8.58% |
| c1cc(CNCC2CCCO2)cc(-c2cccc(-c3nc4ccccc4[nH]3)c2)c1 (centres undefined) | 1.58% | 1.76% | -0.18% |
| O=C(/C=C/c1ccc(Cl)c(Cl)c1)NC1CCC(CN2CCC(c3c[nH]c4ccncc34)CC2)CC1 (centres undefined) | 0.22% | 0.56% | 0.65% |
| CCCCCN1CCCCC(NS(=O)(=O)c2ccc(C(=O)Nc3cccc(C(F)(F)F)c3)cc2)C1 (centres undefined) | 6.68% | 5.05% | 3.25% |

| SMILES | inhibition [1] | inhibition [2] | inhibition [3] |
| --- | --- | --- | --- |
| O=C(N1CCN(c2cccc(C(F)(F)F)c2)CC1)C(Cl)(Cl)Cl | 0.96% | 5.03% | 1.47% |
| COCCNCc1nc(-c2ccc3c(Nc4ccc(F)c(O)c4)ccnc3c2)cs1 | 2.38% | 1.29% | 0.42% |
| Cc1cc(Nc2ncc(Cl)c(Nc3ccccc3C(N)=O)n2)n[nH]1 | -1.31% | 2.51% | 3.02% |
| O=C(NCc1ccccc1)c1ccc(C(=O)NCC2CNCCO2)cc1 (centres undefined) | 5.08% | 6.24% | 9.54% |
| CCCC(=O)NC(NC(=S)Nc1ccc([N+](=O)[O-])cc1)C(Cl)(Cl)Cl (centres undefined) | -1.2% | -0.54% | -0.01% |
| C[C@@H]1CC[C@H](NC(=O)[C@H](CC2CCCC2)NC(=O)N2CCNCC2)C(=O)CN1S(=O)(=O)c1ccccn1 | 1.44% | 0.17% | -0.32% |
| Clc1ccc(OCCC2CCN(CCCCCCCN3CCC(CCOc4ccc(Cl)c(Cl)c4)CC3)CC2)cc1Cl | 9.59% | 11.4% | 3.47% |
| Cc1cc(F)ccc1-c1nc(Nc2ccncc2)c2ccn(C)c2n1 | 1.12% | 2.6% | 0.38% |
| COc1ccc(S(=O)(=O)N2CCC(NS(=O)(=O)c3ccc(F)cc3)CC2)cc1 | 3.51% | 2.07% | 3.69% |
| COc1cc(-c2nc(-c3ccc(C(=O)c4ccc(F)cc4)cc3)c(-c3ccccc3)[nH]2)cc(OC)c1O | 3.28% | -0.56% | 0.05% |
| CSCCCN1CCC(O)(c2ccc3oc(C(=O)Nc4ccc5sc(C)nc5c4)cc3c2)CC1 | 23.3% | 24.5% | 14.7% |
| CC(=O)Nc1ccc(S(=O)(=O)N2CCN(c3nc(NC4CCCC4)c4ccccc4n3)CC2)cc1 | 0.69% | 3.35% | 2.94% |
| CCOC(=O)C(CO)NC(=O)c1ccc([N+](=O)[O-])o1 (centres undefined) | 2.12% | 2.06% | 5.24% |
| Cc1cc(C2CCN(CCCCNC(=O)c3ccc(-c4ccc(C(F)(F)F)cc4)cc3)CC2)c(C)cc1OCCOC1CCCCO1 (centres undefined) | 1.45% | -0.6% | 2.21% |
| COc1ccc(CNCc2ccsc2)cc1-c1ccc(OC)c(S(=O)(=O)NCCN2CCCC2)c1 | 1.22% | 1.92% | -1.86% |
| COc1ccc2ncc(Cl)c(CCN3C[C@H](CNCc4ccc5c(n4)NC(=O)CS5)[C@H](O)C3)c2n1 | 5.41% | 2.07% | 2.02% |
